Sampled rows, rich in hits. Any-hit rate of the full collection: about 1.3%.
AmpC inh no detg: inhibitors of E. coli AmpC beta-lactamase without detergent; P00811; AmpC nitrocefin hydrolysis, absorbance 480 nm, 0.0001% Triton; Potency, µM (doses to about 57.1 µM), without a hit: at the highest dose activity change, negative = inhibition, most hits filed as inhibitors; hit rate 0.52% among 330,000; AID 485341;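 further: plate controls were no compound for no effect and no enzyme for full effect; nearly all actives have a fitted effect of over 20% in size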
Target sequence (P00811 whole entry, looked up): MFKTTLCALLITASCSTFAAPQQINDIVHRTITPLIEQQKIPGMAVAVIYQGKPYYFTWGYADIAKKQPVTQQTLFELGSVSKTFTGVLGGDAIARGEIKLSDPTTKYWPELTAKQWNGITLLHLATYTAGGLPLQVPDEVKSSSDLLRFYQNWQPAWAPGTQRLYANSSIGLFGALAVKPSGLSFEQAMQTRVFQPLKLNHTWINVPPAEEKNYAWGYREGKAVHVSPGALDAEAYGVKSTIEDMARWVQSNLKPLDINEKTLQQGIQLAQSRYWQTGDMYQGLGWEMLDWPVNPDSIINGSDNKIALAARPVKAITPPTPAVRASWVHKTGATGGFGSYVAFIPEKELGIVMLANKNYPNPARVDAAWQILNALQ
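20 mM phosphate pH 7.0 + 0.01% (detergent screen) or 0.0001% Triton X-100; 5.3 nM AmpC reagent; cpd preinc 15 min RT; nitrocefin (800 uM stock) to start; A480 q20 s × 4 min; Activity was normalised to no-enzyme and no-compound control wells.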
VACV Venus inh: vaccinia inhibition (Venus reporter); Vaccinia virus Venus reporter expression, fluorescence; Potency, µM (highest dose often 36.5 µM), without a hit: at the top dose activity change, negative = inhibition, most hits filed as inhibitors; hit rate 0.46% among 330,000; calls by dose curve; tested in A549 cells; further: on the % scale 0 is the no-effect control and ±100 the full control effect; nearly all actives have a fitted effect of over 30% in size
SARS PLP yeast: inhibitors of SARS-CoV papain-like protease in yeast; S. cerevisiae expressing SARS-CoV PLpro, growth rescue; AID 485353; hit rate 0.19% among 330,000; Potency, µM (highest dose often 32.9 µM), for inactives: top-dose activity, positive = growth rescue, actives largely listed as activators; calls by dose curve; further: 0% is about no effect; nearly all actives have a fitted effect of over 55% in size
VACV mCherry inh: vaccinia inhibition (mCherry reporter); Vaccinia virus mCherry reporter infection, fluorescence; Potency, µM (top dose mostly 36.5 µM), inactives show at the top dose activity change, negative = inhibition, most hits filed as inhibitors; hit rate 0.63% among 310,000; calls by dose curve; tested in A549 cells; further: on the % scale 0 is the no-effect control and ±100 the full control effect; nearly all actives have a fitted effect of over 35% in size
AmpC detergent: AmpC beta-lactamase inhibition with detergent present. P00811. AmpC hydrolysis of nitrocefin, absorbance 480 nm, 0.01% Triton. Potency, µM (top dose mostly 114 µM), for inactives: at the highest dose activity change, negative = inhibition, most hits filed as inhibitors. hit rate 0.041% among 370,000. AID 485294;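 further: 0% = no-compound wells and -100% = no-enzyme wells; nearly all actives have a fitted effect of over 25% in size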
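AmpC (5.3 nM in the dispensed reagent) in 20 mM phosphate pH 7.0 with 0.01% (detergent screen) or 0.0001% Triton X-100 was preincubated with compounds for 15 min at room temperature. Nitrocefin was then added from an 800 uM solution, and hydrolysis was followed at 480 nm.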
Active calls of the source: *; i = inactive; ? = inconclusive; / = no result shown; ! = not active in a repeat; [ ] = dose if it differs, or a comment. Unless noted, the call rests on the fitted dose curve; in most records, active means well fitted curve in the direction sought with a large enough effect; inconclusive means small, poorly fitted or top-dose-only effect, or another doubt; inactive means no such curve, though single readings can be large; an effect the other way counts as inactive or inconclusive. Potency means the concentration at half of the fitted maximal effect.

SMILES	AmpC inh no detg	VACV Venus inh	SARS PLP yeast	VACV mCherry inh	AmpC detergent
O=C(NNc1ccccc1[N+](=O)[O-])Nc1ccccc1	-23%	-7%	-2%	i	3%
CCN(CC)CCNC(=O)C1CCN(S(=O)(=O)N2CCCCC2)CC1	0.28µM*	-8%	1%	-2%	2%
COc1cc(OC)c2cc(C(=O)N/N=C/c3cccc(OC)c3O)[nH]c2c1	0.4µM*	-26%	0%	11µM*	-5%
COc1ccc(C[C@@H]2OC3(C=CC(=O)C=C3)O[C@H]2Cc2ccc(OC)cc2)cc1	/	10µM*	/	?	/
COc1ccc(/C(C)=N/OC/C(O)=C(\C#N)c2nc3ccccc3[nH]2)cc1OC	-8%	-4%	0%	-4%	-5%
Cc1ccnc2c1ccc1cccnc12	6%	?	2%	4.5µM*	0%
CCc1ccc2[nH]c3nc(N/N=C/c4ccc(O)cc4O)nnc3c2c1	-24%	-25%	?	1.8µM*	?
CC(NC(=O)C1CC1)c1nnc2n1CCN(Cc1cccc(F)c1F)CC2 (configuration not stated)	/	-13%	/	-16%	/
CC(C)CCCCCCCCCCCCC(=O)NCC(=O)NC1C(C)OC(Nc2ncnc3nc[nH]c23)C(O)C1O (configuration not stated)	/	2µM*	/	?	/
COc1cccc(OCc2cc(/C=N/Nc3ccc(C(=O)O)cc3)ccc2OC)c1	18µM*	5%[7.34 µM]	-1%	?	5%
CC(C)(C)c1cc(C=C(C#N)C#N)cc(C(C)(C)C)c1O	-29%	?	/	1µM*!	?
CN(C)c1ccc(C=c2c3ccccc3n3c2cc(-c2ccccc2)[n+]3C)cc1	/	252%	/	87%	/
CCCN(CCC)c1ccc(/C=C/c2ccnc3ccccc23)cc1	/	45%	/	-13%	/
OCCCNCc1cc2cc3c(cc2nc1N1CCN(c2cccc(Cl)c2)CC1)OCO3	/	-7%	/	-13%	/
CCOC(=O)c1oc2ccccc2c1NC(=O)CCl	-10%	/	-1%	/	-1%
COc1ccccc1CCNc1ncnc2sc(C(=O)N3CCCN(C=O)CC3)c(C)c12	/	-6%	/	-13%	/
CNC(=O)Oc1ccc(-c2cn3cc(Cl)ccc3n2)cc1	-21%	-10%	8%	-7%	-5%
Cc1ccc(NC(=O)c2cccc(N3CCCS3(=O)=O)c2)cc1C	/	-6%	/	-15%	-1%
CC(=O)NC(NC(=S)Nc1ccc(S(N)(=O)=O)cc1)C(Cl)(Cl)Cl (configuration not stated)	-14%	/	0%	/	1%
CCCCC(=O)NC(=S)NNC(=O)c1ccc(OC)cc1	-51%	-19%	0%	?	35µM*
CCc1nc2cc(C(=O)N3CCCN(C=O)CC3)cc(NC(=O)c3ccccc3OC)c2n1C	/	0%	/	-7%	/
O=C(CSc1nc(O)cc(=O)n1-c1ccccc1)NCc1ccccc1	-37%	/	-1%	/	-6%
Cn1cc(CN2CCOc3ccc(C(O)C4CCCCC4)cc3C2)cn1 (configuration not stated)	/	-10%	/	-6%	/
CCc1ccccc1-n1c(SCC(=O)NC)nnc1-c1ccco1	-4%	/	-3%	/	?
Cc1nnc(SCc2ccccc2Cl)c2cc3sccc3n12	/	-1%	/	-10%	0%
SMILES	AmpC inh no detg	VACV Venus inh	SARS PLP yeast	VACV mCherry inh	AmpC detergent
CC(C)c1cccc(-c2ccc3c(c2)S(=O)(=O)c2cccc(C(=O)NCc4ccccc4Cl)c2C3=O)c1	-45%	13µM*	-16%	?	/
CCN1CCN(Cc2ccc(NC(=O)c3cc(NC(=O)c4ccno4)cc(OC)c3)cc2C(F)(F)F)CC1	70%	?	-2%	-5%	-3%
CCCNC(=O)c1ccc2c(=O)c(O)c(-c3ccc(F)cc3)[nH]c2c1	-46%	?	13µM*	?	3%
COc1cccc(C(NC(C)=O)c2nc(-c3cccnc3)cs2)c1 (configuration not stated)	/	1%	/	i	/
CCOC(=O)N1CCC2(CC1)OC(=O)C(C)=C2C(=O)NCc1ccc(C)cc1	/	-24%	/	-24%	13%
Oc1cc(-c2nc3ccccc3s2)cc2c1OCCN(Cc1cccn1-c1ccccn1)C2	/	-15%	/	-15%	/
N#Cc1ccc(C23OCCN2CCn2c3c3ccccc3[n+]2[O-])cc1 (configuration not stated)	-12%	-26%	7%	4µM*	/
Cc1ccc(C(=O)NCCc2nnc3n2CCN(Cc2ccc4ccccc4c2)CC3)c(C)c1	/	-16%	/	i	/
COC(=O)c1ccc(CN2CCOc3ccc(C(O)c4cccnc4)cc3C2)cc1 (configuration not stated)	/	-8%	/	-18%	/
Cc1sc2ccccc2[n+]1CCCCBr	/	?	/	7.1µM*	/
NC(=S)N/N=C/c1ccc(Br)o1	-8%	?	?	?	?
Cc1ccccc1Nc1cc2ccccc2c(=O)[nH]1	-38%	10µM*	-30%	/	?
Cc1ccc(C)c(NC(=O)CN(C)C(=O)[C@@H](NC(=O)c2ccc(C(C)(C)C)cc2)C(C)C)c1	242%	14µM*	-4%	28µM*	-1%
O=c1[nH]nc(SCCS(=O)(=O)c2ccc(F)cc2)n1-c1ccc2c(c1)OCCO2	-26%	1.6µM*	0%	?	4%
C[n+]1cc2c3c(ccc2c2ccc4cc5c(cc4c21)OCO5)OCO3	/	10µM*	/	11µM*	/
COc1cccc(/C=N/NC(=O)Cn2nc(C)c([N+](=O)[O-])c2C)c1O	-30%	?	16%	11µM*	-1%
c1ccc(CN2CCC(Nc3nc(-c4cccnc4)nc4ccccc34)CC2)cc1	7%	13µM*	-6%	?	-4%
CC#CCOC(=O)c1c(C)nc2sc3c(c2c1N)CC[C@@H](O)C3	/	3.5µM*	/	?	/
CCOC(=O)N1CCN(Cc2ccc3c(c2)CN(C(=O)c2cc(-c4ccccc4)no2)CCO3)CC1	/	-29%	/	-26%	/
O=c1[nH]c2c(s1)C(c1cccnc1)C1C3CCC(C3)C1S2 (configuration not stated)	-28%	/	0%	/	-4%
c1cncc(-c2nc(NCC3COc4ccccc4O3)c3ccccc3n2)c1 (configuration not stated)	-1%	11µM*	-22%	?	3%
Cc1c(C(=O)NCCCc2ccncc2)cnn1-c1ncc2c(n1)-c1ccccc1CC2	/	?	/	-2%	/
Cc1ccc(C)c(S(=O)(=O)Nc2ccc(C(=O)N3CCOCC3)cc2)c1	/	-15%	/	i	/

Assay outcomes: PubChem BioAssay, National Center for Advancing Translational Sciences (NCATS)
